Reference: PubChem BioAssay (NCATS)
Inconclusive results are not listed. A call without a number means that no potency is given here. Active and inactive are the calls of the source. Calls come from the whole dose curve; as a rule, active = well fitted cell-killing curve with a large enough effect; inconclusive = small, poorly fitted or top-dose-only effect, or effect the other way; inactive = flat fitted curve, though single readings scatter.

The compounds below were run on Es-2 (assay: Primary qHTS to identify gynecologic anti-cancer compounds using libraries of approved drugs and bioactive compounds (AID 1345084; note: nearly all actives have a fitted effect of over 55% in size)). Conditions: Gynecologic cancer cell panel viability, ATPlite luminescence, 48 h; series mostly up to 57.5 µM.
Procedure, shortened: (§1)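 Cell viability after 48 h drug treatment, ATPlite luminescence readout; five doses.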

| Compound | Potency | activity change, negative = cytotoxicity |
| --- | --- | --- |
| Cc1ncc([N+](=O)[O-])n1CC(O)CCl (configuration not stated) | inactive | – |
| C[C@@H]1CCN(C(=O)[C@H](CCCN=C(N)N)NS(=O)(=O)c2cccc3c2NC[C@H](C)C3)[C@@H](C(=O)O)C1 | inactive | – |
| Oc1ccc(C(O)CNCCCCCCNCC(O)c2ccc(O)c(O)c2)cc1O (configuration not stated) | inactive | – |
| CCCCC(CC)COC(=O)c1ccccc1O (configuration not stated) | inactive | – |
| N[C@H](C(=O)O)c1ccc(O)cc1 | inactive | – |
| NC(=O)NC(=O)Cc1ccccc1 | inactive | – |
| C#CCN(C)Cc1ccccc1 | inactive | – |
| NS(=O)(=O)c1cc2c(cc1C(F)(F)F)NC(Cc1ccccc1)NS2(=O)=O (configuration not stated) | inactive | – |
| O=C1N=C(O)CN1/N=C/c1ccc(-c2ccc([N+](=O)[O-])cc2)o1 | inactive | – |
| CCCCCCCCCCCCCCCCCCOCC(O)CO (configuration not stated) | inactive | – |
| NCCNCCNCCNCCN | – | -5.14% [at 11.6 µM] (inactive) |
| CN(C)CCCO[C@@H]1[C@H]2OC(C)(C)O[C@H]2O[C@@H]1C(O)CO (some centres not stated) | inactive | – |
| OC[C@H]1O[C@@H](O[C@@H]2[C@@H](CO)O[C@](O)(CO)[C@H]2O)[C@H](O)[C@@H](O)[C@H]1O | inactive | – |
| N[C@@H](CSSC[C@H](N)C(=O)O)C(=O)O | – | -1.97% [at 0.462 µM] (inactive) |
| CC1(C)CO[C@@H](CC(=O)O)CN1 | inactive | – |
| CC1=C(C/C=C(\C)CCC[C@H](C)CCC[C@H](C)CCCC(C)C)C(=O)c2ccccc2C1=O | inactive | – |
| COc1cc(C(=O)N2CCOCC2)cc(OC)c1OC | inactive | – |
| CCCCC/C(C=O)=C\c1ccccc1 | inactive | – |
| CC(=O)Nc1ccc(/C=N/NC(N)=S)cc1 | inactive | – |

| Compound | Potency | activity change, negative = cytotoxicity |
| --- | --- | --- |
| O=C1OC(OC(=O)c2cccnc2Nc2cccc(C(F)(F)F)c2)c2ccccc21 (configuration not stated) | inactive | – |
| O=C(O)CN1C(=O)c2cccc3cccc(c23)C1=O | inactive | – |
| CN1[C@@H]2CC[C@H]1CC(OC(=O)C(O)c1ccccc1)C2 (some centres not stated) | inactive | – |
| O=C(Oc1ccccc1C(=O)O)c1ccccc1O | inactive | – |
| CC(COc1ccccc1)NC(C)C(O)c1ccc(O)cc1 (configuration not stated) | inactive | – |
| CCN(CC)CCOC(=O)C1(C2CCCCC2)CCCCC1 | inactive | – |
| Cc1cc(O)cc2c1O[C@](C)(CCC[C@H](C)CCC[C@H](C)CCCC(C)C)CC2 | inactive | – |
| O=S(=O)(O)c1cc(I)c(O)c2ncccc12 | inactive | – |
| Cc1ncc(COP(=O)(O)O)c(C=O)c1O | inactive | – |
| CO/N=C(\C(=O)N[C@@H]1C(=O)N2C(C(=O)O)=C(CSc3nc(=O)c(O)nn3C)CS[C@H]12)c1csc(N)n1 | inactive | – |
| O=C(O)COc1nn(Cc2ccccc2)c2ccccc12 | inactive | – |
| CCCc1c(OCCCCc2nn[nH]n2)ccc(C(C)=O)c1O | inactive | – |
| COc1ccc2cc1Oc1cc3c(cc1OC)CC[N+](C)(C)[C@H]3Cc1ccc(cc1)Oc1c(OC)c(OC)cc3c1[C@@H](C2)[N+](C)(C)CC3 | inactive | – |
| NC1CCN(c2cccc(Cl)n2)CC1 | inactive | – |
| Nc1cc(=O)[nH]c(N)n1 | inactive | – |
| CC(O)COc1ccccc1 (configuration not stated) | inactive | – |
| CC1CC(OC(=O)C(O)c2ccccc2)CC(C)(C)N1C (configuration not stated) | inactive | – |
| O=C1O[C@H](CO)[C@@H](O)[C@H](O)[C@H]1O | inactive | – |
| NC(CSCC(=O)O)C(=O)O (configuration not stated) | inactive | – |

What follows are compounds tested on HeLa in the same assay as above. Conditions: Gynecologic cancer cell panel viability, ATPlite luminescence, 48 h; series mostly up to 57.5 µM.
Procedure, shortened: as §1

| Compound | Potency | activity change, negative = cytotoxicity |
| --- | --- | --- |
| Cc1ncc([N+](=O)[O-])n1CC(O)CCl (configuration not stated) | inactive | – |
| C[C@@H]1CCN(C(=O)[C@H](CCCN=C(N)N)NS(=O)(=O)c2cccc3c2NC[C@H](C)C3)[C@@H](C(=O)O)C1 | inactive | – |
| C[C@H](NC(CCc1ccccc1)C(=O)O)C(=O)N1CCC[C@H]1C(=O)O (some centres not stated) | inactive | – |
| Oc1ccc(C(O)CNCCCCCCNCC(O)c2ccc(O)c(O)c2)cc1O (configuration not stated) | inactive | – |
| CCCCC(CC)COC(=O)c1ccccc1O (configuration not stated) | inactive | – |
| N[C@H](C(=O)O)c1ccc(O)cc1 | inactive | – |
| NC(=O)NC(=O)Cc1ccccc1 | inactive | – |
| C#CCN(C)Cc1ccccc1 | inactive | – |
| NS(=O)(=O)c1cc2c(cc1C(F)(F)F)NC(Cc1ccccc1)NS2(=O)=O (configuration not stated) | inactive | – |
| O=C1N=C(O)CN1/N=C/c1ccc(-c2ccc([N+](=O)[O-])cc2)o1 | inactive | – |
| CCCCCCCCCCCCCCCCCCOCC(O)CO (configuration not stated) | inactive | – |
| NCCNCCNCCNCCN | – | 8.61% [at 11.6 µM] (inactive) |
| CN(C)CCCO[C@@H]1[C@H]2OC(C)(C)O[C@H]2O[C@@H]1C(O)CO (some centres not stated) | inactive | – |
| OC[C@H]1O[C@@H](O[C@@H]2[C@@H](CO)O[C@](O)(CO)[C@H]2O)[C@H](O)[C@@H](O)[C@H]1O | inactive | – |
| N[C@@H](CSSC[C@H](N)C(=O)O)C(=O)O | – | 1.97% [at 0.462 µM] (inactive) |
| CC1(C)CO[C@@H](CC(=O)O)CN1 | inactive | – |
| CC1=C(C/C=C(\C)CCC[C@H](C)CCC[C@H](C)CCCC(C)C)C(=O)c2ccccc2C1=O | inactive | – |
| COc1cc(C(=O)N2CCOCC2)cc(OC)c1OC | inactive | – |
| CCCCC/C(C=O)=C\c1ccccc1 | inactive | – |
| CC(=O)Nc1ccc(/C=N/NC(N)=S)cc1 | inactive | – |

| Compound | Potency | activity change, negative = cytotoxicity |
| --- | --- | --- |
| O=C1OC(OC(=O)c2cccnc2Nc2cccc(C(F)(F)F)c2)c2ccccc21 (configuration not stated) | inactive | – |
| O=C(O)CN1C(=O)c2cccc3cccc(c23)C1=O | inactive | – |
| CN1[C@@H]2CC[C@H]1CC(OC(=O)C(O)c1ccccc1)C2 (some centres not stated) | inactive | – |
| O=C(Oc1ccccc1C(=O)O)c1ccccc1O | inactive | – |
| CC(COc1ccccc1)NC(C)C(O)c1ccc(O)cc1 (configuration not stated) | inactive | – |
| CCN(CC)CCOC(=O)C1(C2CCCCC2)CCCCC1 | inactive | – |
| Cc1cc(O)cc2c1O[C@](C)(CCC[C@H](C)CCC[C@H](C)CCCC(C)C)CC2 | inactive | – |
| O=S(=O)(O)c1cc(I)c(O)c2ncccc12 | inactive | – |
| Cc1ncc(COP(=O)(O)O)c(C=O)c1O | inactive | – |
| CO/N=C(\C(=O)N[C@@H]1C(=O)N2C(C(=O)O)=C(CSc3nc(=O)c(O)nn3C)CS[C@H]12)c1csc(N)n1 | inactive | – |
| O=C(O)COc1nn(Cc2ccccc2)c2ccccc12 | inactive | – |
| CCCc1c(OCCCCc2nn[nH]n2)ccc(C(C)=O)c1O | inactive | – |
| COc1ccc2cc1Oc1cc3c(cc1OC)CC[N+](C)(C)[C@H]3Cc1ccc(cc1)Oc1c(OC)c(OC)cc3c1[C@@H](C2)[N+](C)(C)CC3 | inactive | – |
| NC1CCN(c2cccc(Cl)n2)CC1 | inactive | – |
| Nc1cc(=O)[nH]c(N)n1 | inactive | – |
| CC(O)COc1ccccc1 (configuration not stated) | inactive | – |
| CC1CC(OC(=O)C(O)c2ccccc2)CC(C)(C)N1C (configuration not stated) | inactive | – |
| O=C1O[C@H](CO)[C@@H](O)[C@H](O)[C@H]1O | inactive | – |
| NC(CSCC(=O)O)C(=O)O (configuration not stated) | inactive | – |
